# Source: PubChem BioAssay
# Values without a mark were called inactive. The source made the active and inactive calls. No stated cut-off is given here; in the data, active means inhibition above about 28%; inactive means the rest.
# Experiment: StAR promoter reporter inhibitors, counter-screen for LRH-1 inverse agonist project, cell-based, luminescence, high throughput (AID 651611)
# Conditions: StAR promoter luciferase reporter counterscreen, at 3.6 µM, stronger effect = higher value
row,Structure (SMILES),inhibition
1,O=C(N/N=C/c1ccc(Sc2ccccn2)o1)c1cccc([N+](=O)[O-])c1,-2.81%
2,CCOc1ccc(NC(=O)CSc2nc3cccnc3n2CCOC)cc1,21.3%
3,COC(=O)c1ccc(NC(=O)CSc2nc3ncccc3[nH]2)cc1,-4.1%
4,COc1ccccc1-n1c(SCC(=O)Nc2ccc(Cl)cc2)nc(O)c(Cc2ccccc2)c1=O,16.2%
5,CC1(C)CC(=O)C=C(c2ccc3c(c2)OCO3)C1,-7.31%
6,CC1(C)Cc2c(sc3nc(SCC(=O)NCc4ccco4)n(-c4ccccc4)c(=O)c23)CS1,14%
7,CN(C)c1ccc(C(=O)OCC(=O)Nc2ccc(N3CCOCC3)cc2)cc1,-5.42%
8,O=C(CSc1nc2ccc(F)cc2c(=O)n1-c1ccccc1)Nc1ccc2c(c1)CCC2,-3.68%
9,COc1cccc(NC(=O)c2oc3ccccc3c2NC(=O)C2CC2)c1,-5.29%
10,O=C(COC(=O)c1ccc(=O)n(Cc2ccccc2)n1)Nc1ccc2c(c1)OCCO2,11.8%
11,O=C(COc1ccc2c3c(c(=O)oc2c1)CCCC3)NCCCN1CCOCC1,14.4%
12,COc1ccc(-c2cc3ccccc3oc2=O)cc1NC(=O)c1ccc([N+](=O)[O-])o1,-51.4%
13,CC(=O)Nc1ccc(N=c2cc([N+](=O)[O-])cc(Cl)n2O)cc1,14.3%
14,COCC(=O)NC1CCN(CC(=O)Nc2ccc(OC)cc2[N+](=O)[O-])CC1,14.2%
15,O=[N+]([O-])c1ccc(N2CCN(Cc3ccccc3)CC2)c2c1no[n+]2[O-],63.5% (active)
16,Cn1nnnc1Sc1ncnc2scc(-c3ccc(-c4ccccc4)cc3)c12,19.4%
17,CN1CCN(C2=C(Cl)C(=O)N(c3ccc(Cl)c(Cl)c3)C2=O)CC1,11.1%
18,O=C(Nc1ccc(Cc2ccncc2)cc1)c1ccc([N+](=O)[O-])o1,16.6%
19,Nc1cccc(OCCCCCOc2cccc(N)c2)c1,-18.2%
20,COc1ccc2nc(N3CCN(C(=O)c4ccc([N+](=O)[O-])o4)CC3)sc2c1,0.52%

row,Structure (SMILES),inhibition
1,CCS(=O)(=O)Nc1cccc(-c2ccc3nnc(-c4cccnc4)n3n2)c1,21.7%
2,COc1cc2c(cc1OC)CN(C(=O)c1ccc([N+](=O)[O-])o1)CC2,12.4%
3,CC(O)(c1ccc(F)c(F)c1)c1nc(-c2ccc(S(C)(=O)=O)cc2)cs1 (stereo not given),3.51%
4,CC(=O)Nc1ccc2nc(NC(=O)c3ccc([N+](=O)[O-])o3)sc2c1,1.53%
5,COc1ccc(OC)c(CCNC(=O)Cn2nc(C)c3c(C)n(-c4ccc(C)cc4)nc3c2=O)c1,38.8% (active)
6,COc1cc(C(=O)Nc2sc3c(c2C#N)CCN(C(C)=O)C3)cc(OC)c1OC,23.3%
7,Cc1ccccc1Oc1nc2c(C)cccn2c(=O)c1/C=C(\C#N)C(=O)NC1CCS(=O)(=O)C1 (stereo not given),8.01%
8,O=C(c1ccc([N+](=O)[O-])s1)N1CCN(c2ncccn2)CC1,1.48%
9,Cc1cc(N2CCN(C(=O)c3ccco3)CC2)n2nc(-c3cccc(F)c3)cc2n1,14.2%
10,COCCn1c(SCC(=O)Nc2ccc(NC(C)=O)cc2)nc2ccccc2c1=O,17%
11,Cc1ccc(C)c(NC(=O)CSc2nnc(CCNC(=O)OC(C)(C)C)o2)c1,20.9%
12,CC(=O)N1CCc2c(sc(NC(=O)c3ccc([N+](=O)[O-])o3)c2C#N)C1,-28.6%
13,CCOC(=O)c1ccc(N2CCN(C(=O)c3ccccc3)CC2)c(NC(=O)c2ccco2)c1,26.2%
14,CCN(Cc1ccccc1)c1ccc(/C=N/N2CCOCC2)cc1,-41.2%
15,CC(C)[C@H](NC(=O)OCc1ccccc1)C(=O)OCC(=O)Nc1ccc(N2CCOCC2)cc1,10.9%
16,CCOC(=O)c1c(C)[nH]c(C(=O)COC(=O)/C=C/c2ccc3c(c2)OCO3)c1C,13%
17,Cc1ccnc2nc(C(=O)OCC(=O)Nc3ccc([N+](=O)[O-])cc3Br)nn12,9.71%
18,C=CCn1c(CCNC(=O)c2cccs2)nnc1SCC(=O)Nc1cccc(Cl)c1C,8.38%
19,CCOc1ccc(NC(=O)CSc2nc3ccccc3c(=O)n2CCCC(=O)NCC2CCCO2)cc1 (stereo not given),1.46%
20,O=C(NCc1ccc2c(c1)OCO2)c1cc([N+](=O)[O-])ccc1N1CCCCC1,44.1% (active)
